In PubChem BioAssay (NCI):
This is part of a sample that, as a whole, favours compounds with a hit. Of some 83,000 tested, about 20% had one in any assay.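 Cell lines were cultured in 96-well plates, exposed to a single compound concentration, and assessed for percent growth 48 hours later.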 Activity calls are given as the source filed them. How the source made its calls: active means growth percent below 10; inactive means the rest.

Key:
Experiment in all cases: NCI-60 one-dose screen, 48 h (100 = growth as untreated, 0 = no growth, -100 = all killed)
Details in all cases: 10 µM
NCI-H23 lung = system: NCI-H23 lung
NCI-H226 lung = system: NCI-H226 lung
NCI-H460 lung = system: NCI-H460 lung
HOP-92 NSCLC = system: HOP-92 NSCLC
A549/ATCC NSCLC = system: A549/ATCC NSCLC
786-0 renal = system: 786-0 renal
COLO 205 colon = system: COLO 205 colon
DU-145 prostate = system: DU-145 prostate
MALME-3M melanoma = system: MALME-3M melanoma
MDA-MB-231 breast = system: MDA-MB-231 breast
RXF 393 renal = system: RXF 393 renal
SF-268 CNS = system: SF-268 CNS
SF-295 CNS = system: SF-295 CNS
SF-539 CNS = system: SF-539 CNS
UACC-257 melanoma = system: UACC-257 melanoma
M14 melanoma = system: M14 melanoma
NCI-H522 lung = system: NCI-H522 lung
K-562 leukemia = system: K-562 leukemia

Measured: growth

O=C(CCCCCCC(=O)Nc1ccccc1)NO
inactive: NCI-H226 lung 48.9% | NCI-H460 lung 16.3% | 786-0 renal 23.2% | MDA-MB-231 breast 16.4% | SF-268 CNS 14.9% | SF-539 CNS 16.8% | M14 melanoma 23%
active: NCI-H23 lung 3.33% | HOP-92 NSCLC -10.4% | A549/ATCC NSCLC 7.25% | COLO 205 colon -62.8% | DU-145 prostate 3.46% | MALME-3M melanoma 1.69% | RXF 393 renal -39.9% | SF-295 CNS -22.6% | UACC-257 melanoma -26%

COc1ccc(Cc2cnc(N)nc2N)cc1OC
inactive: NCI-H23 lung 96.8% | NCI-H226 lung 99.1% | NCI-H460 lung 105% | HOP-92 NSCLC 90.1% | A549/ATCC NSCLC 101% | 786-0 renal 109% | COLO 205 colon 108% | DU-145 prostate 114% | MALME-3M melanoma 113% | MDA-MB-231 breast 95.3% | RXF 393 renal 105% | SF-268 CNS 106% | SF-295 CNS 96.2% | SF-539 CNS 107% | UACC-257 melanoma 100% | M14 melanoma 108%

C[C@@H](O)[C@H]1C(=O)N2C(C(=O)O)=C(SCCN=CN)C[C@H]12
active: NCI-H23 lung -1.59% | NCI-H226 lung -34.7% | NCI-H460 lung 1.59% | HOP-92 NSCLC -8.43% | A549/ATCC NSCLC -14.9% | 786-0 renal 8.8% | COLO 205 colon -25.8% | DU-145 prostate -7.37% | MALME-3M melanoma -60.1% | MDA-MB-231 breast 9.83% | RXF 393 renal 1.5% | SF-268 CNS -4.56% | SF-295 CNS -5.26% | SF-539 CNS 3.65% | UACC-257 melanoma -31% | M14 melanoma -44.7%

Nc1ccc(-c2cccs2)cc1NC(=O)c1ccc(CCCC(=O)Nc2ccc(C3CC3N)cc2)cc1 (stereo not given)
inactive: NCI-H23 lung 86.3% | NCI-H226 lung 108% | NCI-H460 lung 38% | NCI-H522 lung 53.6% | A549/ATCC NSCLC 72.1% | COLO 205 colon 73.9% | DU-145 prostate 84.6% | MALME-3M melanoma 75.1% | MDA-MB-231 breast 47.1% | RXF 393 renal 77% | SF-268 CNS 104% | SF-295 CNS 84% | SF-539 CNS 77% | M14 melanoma 70.8%
active: 786-0 renal -48% | K-562 leukemia -30.7%

CC1/C=C/C=C/C=C/C=C/C=C/C=C/C=C/C(O[C@@H]2O[C@H](C)[C@H](O)[C@@H](O)[C@@H]2N)CC(O)C(C(=O)O)C(O)CC(=O)CC(O)CC(O)CC(O)CC(=O)CCCC(=O)CC(=O)OC1C(C)CC(C)C(O)CC(=O)c1ccc(N)cc1 (stereo not given in full)
active: NCI-H23 lung -96.5% | NCI-H226 lung -93% | NCI-H460 lung -81.8% | HOP-92 NSCLC -88.2% | A549/ATCC NSCLC -100% | 786-0 renal -94% | COLO 205 colon -83.2% | DU-145 prostate -98.7% | MALME-3M melanoma -92.5% | MDA-MB-231 breast -94.8% | RXF 393 renal -90.9% | SF-268 CNS -95.8% | SF-295 CNS -95.3% | SF-539 CNS -71.4% | UACC-257 melanoma -99.7% | M14 melanoma -88.7%

COc1cc2cc(Oc3ccc(NC(=O)c4cccc(C(F)(F)F)c4)cc3)c(C)nc2cc1OC
active: SF-295 CNS 8.94%
inactive: NCI-H23 lung 27.1% | NCI-H226 lung 48.1% | NCI-H460 lung 28.3% | NCI-H522 lung 28.9% | A549/ATCC NSCLC 24.1% | 786-0 renal 45.4% | COLO 205 colon 27.2% | DU-145 prostate 52.9% | K-562 leukemia 23.8% | MALME-3M melanoma 47.5% | MDA-MB-231 breast 33.3% | RXF 393 renal 54% | SF-268 CNS 62.9% | SF-539 CNS 60% | UACC-257 melanoma 44.9% | M14 melanoma 16.1%

Cc1c2c[n+](C(C)C)ccc2c(C)c2c1[nH]c1ccccc12
active: NCI-H23 lung 6.42% | NCI-H460 lung 4.39% | NCI-H522 lung 2.71% | COLO 205 colon -6.61% | MALME-3M melanoma -25.6% | SF-295 CNS 2.91%
inactive: NCI-H226 lung 27.4% | A549/ATCC NSCLC 20.4% | 786-0 renal 27.7% | DU-145 prostate 36.1% | K-562 leukemia 23.3% | MDA-MB-231 breast 35.3% | RXF 393 renal 60.3% | SF-268 CNS 15.3% | SF-539 CNS 20.8% | M14 melanoma 30%

CNC(=O)c1c(I)c(NC(C)=O)c(I)c(C(=O)O)c1I
inactive: NCI-H23 lung 97.5% | NCI-H226 lung 98.8% | NCI-H460 lung 109% | HOP-92 NSCLC 92.7% | A549/ATCC NSCLC 105% | 786-0 renal 127% | COLO 205 colon 118% | DU-145 prostate 113% | MALME-3M melanoma 112% | MDA-MB-231 breast 95.5% | RXF 393 renal 115% | SF-268 CNS 108% | SF-295 CNS 119% | SF-539 CNS 109% | UACC-257 melanoma 114%

O=[N+]([O-])c1cc(Cl)cc(Cl)c1O
inactive: NCI-H23 lung 97.7% | NCI-H226 lung 101% | NCI-H460 lung 105% | HOP-92 NSCLC 105% | NCI-H522 lung 82.3% | 786-0 renal 99.9% | COLO 205 colon 108% | DU-145 prostate 105% | K-562 leukemia 109% | MALME-3M melanoma 97.1% | MDA-MB-231 breast 110% | RXF 393 renal 104% | SF-268 CNS 100% | SF-295 CNS 97.3% | SF-539 CNS 89.7% | UACC-257 melanoma 104%

CCNc1nc(C(F)(F)F)nc2c1sc(=S)n2-c1ccccc1
inactive: NCI-H23 lung 93.4% | NCI-H226 lung 88.5% | NCI-H460 lung 100% | NCI-H522 lung 70.4% | A549/ATCC NSCLC 74.4% | 786-0 renal 101% | COLO 205 colon 106% | DU-145 prostate 101% | K-562 leukemia 103% | MALME-3M melanoma 144% | MDA-MB-231 breast 85.1% | RXF 393 renal 100% | SF-268 CNS 105% | SF-295 CNS 94% | SF-539 CNS 101% | M14 melanoma 108%

CCOC(=O)CSc1nc(-c2cc(OC)ccc2OC)cc(-c2ccc(OC)cc2)c1C#N
inactive: NCI-H23 lung 87% | NCI-H226 lung 86.4% | NCI-H460 lung 66.6% | NCI-H522 lung 55.8% | A549/ATCC NSCLC 61.6% | 786-0 renal 71.9% | COLO 205 colon 101% | DU-145 prostate 75.2% | K-562 leukemia 106% | MALME-3M melanoma 98.8% | MDA-MB-231 breast 83.9% | RXF 393 renal 70.3% | SF-268 CNS 73.9% | SF-295 CNS 70.3% | SF-539 CNS 64.6% | M14 melanoma 76.9%

CCOC(=O)c1sc2ncnc(Nc3ccc(NC(=O)Nc4ccc(Cl)cc4)cc3)c2c1C
active: SF-539 CNS -1.23%
inactive: NCI-H23 lung 52.2% | NCI-H226 lung 87.3% | NCI-H460 lung 41.1% | NCI-H522 lung 54.1% | 786-0 renal 52.3% | COLO 205 colon 53% | DU-145 prostate 54% | K-562 leukemia 83.7% | MALME-3M melanoma 26.4% | MDA-MB-231 breast 23.8% | RXF 393 renal 19.4% | SF-268 CNS 72.1% | SF-295 CNS 33.1% | M14 melanoma 64.8%

O=C(Nc1ccccc1)Nc1ncnc2c1ncn2-c1ccccc1
active: NCI-H460 lung 7.9%
inactive: NCI-H23 lung 90.9% | NCI-H226 lung 59.1% | NCI-H522 lung 74.4% | A549/ATCC NSCLC 44.5% | 786-0 renal 12.1% | COLO 205 colon 86.1% | DU-145 prostate 99.2% | K-562 leukemia 98.7% | MALME-3M melanoma 76.5% | MDA-MB-231 breast 68.3% | RXF 393 renal 95.4% | SF-268 CNS 92.5% | SF-295 CNS 31% | SF-539 CNS 82.8% | M14 melanoma 81.4%

Cc1c2cnccc2c(C)c2c1c1cc(O)ccc1n2C(C)C
active: NCI-H23 lung 0.21% | NCI-H460 lung -10% | NCI-H522 lung -9.59% | A549/ATCC NSCLC 7.74% | 786-0 renal 5.57% | MALME-3M melanoma -17.9% | MDA-MB-231 breast 9.51% | RXF 393 renal -39.5% | SF-268 CNS 9.03% | SF-539 CNS 7.2% | M14 melanoma -19%
inactive: NCI-H226 lung 79.3% | COLO 205 colon 17.9% | DU-145 prostate 12.1% | K-562 leukemia 16.9% | SF-295 CNS 34.5%

CC(C)[N+]1(C)C2CC[C@@H]1CC(OC(=O)C(CO)c1ccccc1)C2 (stereo not given in full)
inactive: NCI-H23 lung 92% | NCI-H226 lung 103% | NCI-H460 lung 108% | A549/ATCC NSCLC 92.3% | 786-0 renal 103% | DU-145 prostate 117% | MALME-3M melanoma 103% | MDA-MB-231 breast 98.8% | RXF 393 renal 120% | UACC-257 melanoma 96.9% | M14 melanoma 110%

CCCCCOC(=O)Nc1nc(=O)n(C2O[C@H](C)[C@@H](O)[C@H]2O)cc1F (stereo not given in full)
inactive: NCI-H23 lung 95.3% | NCI-H226 lung 97.7% | HOP-92 NSCLC 92.4% | A549/ATCC NSCLC 98% | 786-0 renal 106% | COLO 205 colon 106% | DU-145 prostate 115% | MALME-3M melanoma 103% | MDA-MB-231 breast 90.9% | RXF 393 renal 98.1% | SF-268 CNS 95.4% | SF-295 CNS 98.1% | SF-539 CNS 101% | UACC-257 melanoma 96.2% | M14 melanoma 108%

COc1ccc(C(=O)N2C=Cc3ccccc3C2C#N)cc1 (stereo not given)
inactive: NCI-H23 lung 95.3% | NCI-H226 lung 87.7% | HOP-92 NSCLC 102% | NCI-H522 lung 94.2% | A549/ATCC NSCLC 101% | 786-0 renal 114% | COLO 205 colon 105% | DU-145 prostate 109% | K-562 leukemia 67.4% | MALME-3M melanoma 100% | MDA-MB-231 breast 86.9% | RXF 393 renal 90% | SF-268 CNS 99.9% | SF-295 CNS 99.2% | SF-539 CNS 96.8% | UACC-257 melanoma 93.7% | M14 melanoma 116%

CCCCCC(=O)O[C@]1(C(C)=O)CCC2C3CCC4=CC(=O)CC[C@]4(C)C3CC[C@@]21C (stereo not given in full)
inactive: NCI-H23 lung 22.1% | NCI-H226 lung 52.7% | NCI-H460 lung 15.2% | A549/ATCC NSCLC 27.9% | 786-0 renal 40.3% | COLO 205 colon 13.3% | DU-145 prostate 55.4% | MALME-3M melanoma 62.1% | MDA-MB-231 breast 29.1% | RXF 393 renal 53.2% | SF-268 CNS 43.6% | SF-295 CNS 13.1% | SF-539 CNS 74.8% | UACC-257 melanoma 14% | M14 melanoma 23.8%

N#Cc1c(-c2ccc(Cl)cc2)cc(-c2cc(O)ccc2O)nc1N
inactive: NCI-H23 lung 11.2% | NCI-H226 lung 94.8% | A549/ATCC NSCLC 40% | DU-145 prostate 21.7% | K-562 leukemia 29.1% | MALME-3M melanoma 30.2% | RXF 393 renal 15.7% | SF-268 CNS 31.9% | SF-295 CNS 75.6%
active: NCI-H460 lung 5.46% | NCI-H522 lung -8.49% | 786-0 renal -4.38% | MDA-MB-231 breast -5.89% | SF-539 CNS -1.42%
